Laboratory results reported in PubChem BioAssay AID651813 (National Center for Advancing Translational Sciences (NCATS), 2012).
Screen size: about 2,100 compounds; about 1,100 (52%) were called active. Another 27% or so got no clear call; they are omitted. Calls follow the shape of the dose curve; as a rule, active = well fitted inhibition curve with a large enough effect; inconclusive = small, poorly fitted or top-dose-only effect; inactive = no such curve, though single readings can be large or run the other way. So high a share suggests a set chosen from earlier hits. Some of the results follow.

biological target: DNA dC->dU-editing enzyme APOBEC-3G (Homo sapiens) (UniProt Q9HC16); assay: qHTS for inhibitors of Vif-A3G interactions: Cherry picks counterscreen; settings: HeLa A3G-eYFP + Vif (tagged APOBEC3G with the HIV-1 protein that degrades it), eYFP fluorescence, 24 h;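 also: hits raise yellow fluorescence by blocking Vif-driven A3G-eYFP degradation; nearly all actives have a fitted effect of over 70% in size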;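 as to max response: max response given as percent of control signal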
Sequence (Q9HC16 whole entry, looked up): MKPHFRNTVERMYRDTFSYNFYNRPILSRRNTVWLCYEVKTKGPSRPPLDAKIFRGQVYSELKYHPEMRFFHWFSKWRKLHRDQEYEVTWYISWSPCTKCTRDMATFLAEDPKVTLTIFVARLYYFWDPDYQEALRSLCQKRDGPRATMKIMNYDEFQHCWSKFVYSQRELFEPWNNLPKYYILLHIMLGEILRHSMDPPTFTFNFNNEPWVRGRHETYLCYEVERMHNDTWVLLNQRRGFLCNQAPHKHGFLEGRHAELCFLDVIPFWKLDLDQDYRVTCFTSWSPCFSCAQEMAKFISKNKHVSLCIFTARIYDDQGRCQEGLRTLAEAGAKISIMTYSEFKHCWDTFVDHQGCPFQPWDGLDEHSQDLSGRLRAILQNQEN
Procedure, shortened: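 Readout is eYFP fluorescence (488 nm excitation, 500-530 nm emission) measured on Acumen Explorer after 24 h compound exposure, several concentrations, at 37 deg C. Cells: HeLa stably co-expressing Vif and C-terminally eYFP-tagged A3G; MG132 positive control.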
Potency is read from the fitted curve at half-maximal effect.

| Compound | max response | Potency |
| --- | --- | --- |
| CN(C)c1ccc(/C=N/NC(=O)c2cc(-c3ccc4c(c3)OCO4)n[nH]2)cc1 |  | 12.5 µM (active) |
| Cc1cc2nc3s/c(=C/c4ccc(-c5ccccc5C(=O)O)o4)c(=O)n3c2cc1C |  | 23.1 µM (active) |
| CC[n+]1c(/C=C/Nc2ccccc2)oc2ccc(OC)cc21 |  | 14.6 µM (active) |
| CN(C)c1ccc(Nc2nc3ccccc3n3nnnc23)cc1 | -13.6% (inactive) |  |
| CCOc1ccc(NC(=O)/C(C#N)=C/c2ccc(N3CCCC3)c(C)c2)cc1 |  | 2.06 µM (active) |
| CC(C)(C)c1ccc(OCC(=O)Nc2ccc3c4c(cccc24)C(=O)NC3=O)cc1 | 43.9% (inactive) |  |
| CCN(CC)c1ccc2cc(-c3nc(-c4ccc(Cl)cc4Cl)cs3)c(=O)oc2c1 | 34.3% (inactive) |  |
| CCOC(=O)c1ccc(NC(=O)CSc2nc(-c3ccc(F)cc3)cc(C(F)(F)F)c2C#N)cc1 |  | 9.2 µM (active) |
| COc1cc(C(=O)N/N=C/c2ccccn2)cc(OC)c1OC |  | 12.5 µM (active) |
| CCc1ccc(C2=NN(S(C)(=O)=O)C(c3cccs3)C2)cc1 (stereo not drawn) |  | 14 µM (active) |
| CCCOc1cc(N(CC)CC)ccc1/C=C(/C#N)c1nc2ccc(C)cc2[nH]1 | 37.6% (inactive) |  |
| CN1CCCc2cc(/C=C/c3ccnc4ccccc34)ccc21 |  | 5.8 µM (active) |
| O=C(NN=Cc1c(O)ccc2ccccc12)c1ccc2c(c1)OCO2 | 1.53% (inactive) |  |
| CC(=O)c1cccc(NC(=O)C2CCCN(S(=O)(=O)c3cccc4nonc34)C2)c1 (stereo not drawn) | 11.2% (inactive) |  |
| O=S(=O)([N-]c1nc2ccccc2nc1-[n+]1ccc(-c2ccncc2)cc1)c1ccccc1 | 5.45% (inactive) |  |
| Cc1ccc(S(=O)(=O)Nc2nc3ccccc3nc2Nc2cccc(S(=O)(=O)N3CCCC3)c2)cc1 |  | 23.1 µM (active) |
| C=CCN1C=CC(=CC=C(C#N)C#N)C=C1 |  | 12.5 µM (active) |
| CC(C)(C)NC(=S)N/N=C\c1ccc(-c2ccc([N+](=O)[O-])cc2)o1 |  | 10.3 µM (active) |
| O=C(COC(=O)c1ccc(NS(=O)(=O)c2cccs2)cc1)NCc1ccco1 |  | 15.8 µM (active) |
| CSc1nc(Sc2ccccc2Cl)c2ccccc2n1 | -6.36% (inactive) |  |
| O=C(c1[nH]c(C(F)(F)F)nc1-c1ccccc1)N1CCN(c2cccc(C(F)(F)F)n2)CC1 |  | 6.27 µM (active) |
| Cc1cc(NC(=O)NC(=O)c2ccccc2NC(=O)C(C)N)ccc1Oc1ncc(Br)cn1 (stereo not drawn) |  | 0.444 µM (active) |
| N#CC1=C(N)Oc2ccc3ccccc3c2C1c1cccnc1 (stereo not drawn) |  | 6.27 µM (active) |
| Cc1ccc(NC2=C(Cl)C(=O)N(C3CCCCC3)C2=O)cc1 | 6.01% (inactive) |  |

| Compound | max response | Potency |
| --- | --- | --- |
| COc1cccc(OCc2nc3ncc(Br)cc3[nH]2)c1 |  | 3.14 µM (active) |
| CCOc1ccc(S(=O)(=O)Nc2cc3c(C(=O)OC)c(COC)oc3c3ccccc23)cc1 |  | 0.461 µM (active) |
| C=CCN1C(=O)/C(=C/c2ccc(O)c(OC)c2)S/C1=N/c1nccs1 |  | 4.61 µM (active) |
| CN1C(=O)C(O)(C2COC(C)(C)CC2=O)c2cc(Br)ccc21 (stereo not drawn) | -0.606% (inactive) |  |
| CCOC(=O)CCSc1nc(C)cc(C(F)(F)F)c1C#N |  | 12.5 µM (active) |
| CC(=O)c1cccc(-c2ccnc3c2CC(C(=O)Nc2ccc(Cl)cc2)O3)c1 (stereo not drawn) |  | 12.5 µM (active) |
| N#Cc1c(-c2ccccc2)c(-c2ccccc2)nn(CC(=O)NNC(=O)Nc2ccccc2)c1=O |  | 1.98 µM (active) |
| CCOC(=O)c1c(C)nc2sc(C(=O)Nc3ccc(OC)cc3)c(N)c2c1-c1ccc(OC)cc1 |  | 1.98 µM (active) |
| CCn1c(O)c(/C=N/NC(=O)c2ccncc2)c(=O)n(CC)c1=S | -1.22% (inactive) |  |
| O=[N+]([O-])c1cc(O)c2ncccc2c1 | -9.81% (inactive) |  |
| O=C(NCc1ccc2c(c1)OCO2)c1cc([N+](=O)[O-])ccc1N1CCCCC1 |  | 1.98 µM (active) |
| COc1cccc(Nc2ncccc2C(=O)NCc2ccccc2)c1 |  | 19.8 µM (active) |
| COc1cc2c3nnc(-c4ccc(F)cc4)c-3cn(Cc3ccc(C)cc3)c2cc1OC |  | 9.94 µM (active) |
| CC(C)OC(=O)c1c2c(n3ccccc13)C(=O)c1ccccc1C2=O |  | 2.59 µM (active) |
| COc1cc2c(cc1OC)C(C)N(C(=O)c1cc(Cl)nc(Cl)c1)CC2 (stereo not drawn) |  | 12.5 µM (active) |
| CCOC(=O)N1CCN(C(=O)c2[nH]c(C(F)(F)F)nc2-c2ccccc2)CC1 |  | 15.8 µM (active) |
| Cc1cc(-c2ccccc2)c2c3c(c(-c4ccccc4)n2n1)c(=O)n(C)c(=O)n3C | 9.15% (inactive) |  |
| O=C1S/C(=C/c2ccc(N3CCOCC3)o2)C(=O)N1Cc1ccc(F)cc1 |  | 7.04 µM (active) |
| COc1ccccc1Nc1cc2cc(Br)ccc2c(=O)[nH]1 |  | 15.8 µM (active) |
| O=[N+]([O-])c1ccc(C2=Nc3cc(Cl)ccc3OC2)cc1 | -16.9% (inactive) |  |
| CC[n+]1ccccc1/C=C/c1ccc(N(C)C)cc1 |  | 20.6 µM (active) |
| CC(=O)Nc1sc(/C(C#N)=C/c2ccc(Cl)c(Cl)c2)nc1-c1ccc(C)cc1 |  | 0.731 µM (active) |
| COc1ccc2nc(SCC(C)=O)c(C#N)cc2c1 |  | 3.66 µM (active) |
| Cc1ccc(C(=O)Nc2sc(Cc3ccc4c(c3)OCO4)c(C)c2C(N)=O)cc1 |  | 18.4 µM (active) |

| Compound | max response | Potency |
| --- | --- | --- |
| Cc1cccc(/C=C/C(=O)c2ccc([N+](=O)[O-])o2)c1 | -131% (inactive) |  |
| CN(C)c1ccc(/C=C/C=C/c2ccnc3ccccc23)cc1 |  | 4.61 µM (active) |
| Nc1c(N(CCC2=CCCCC2)C(=O)c2ccc([N+](=O)[O-])o2)c(=O)[nH]c(=O)n1Cc1ccccc1 |  | 13 µM (active) |
| O=CNc1ccc2c3c(cccc13)-c1ccccc1-2 |  | 11.2 µM (active) |
| CN(C)c1ccc(/C=C/c2cc(/C=C/c3ccc(N(C)C)cc3)c3ccccc3n2)cc1 |  | 3.66 µM (active) |
| CC(C)(C)C(=O)c1sc2nc(-c3cccs3)cc(C(F)(F)F)c2c1N |  | 0.731 µM (active) |
| O=[N+]([O-])c1ccc(N/N=C/c2sc(N3CCOCC3)nc2-c2ccccc2)c(S(=O)(=O)Nc2ccccc2Cl)c1 |  | 2.91 µM (active) |
| CCOC(=O)Cn1c(=O)c(-c2cc(Br)ccc2N)nc2ccccc21 |  | 8.2 µM (active) |
| COc1ccccc1-c1cc(-c2ccccc2)nc(SC(C(N)=O)c2ccccc2)c1C#N (stereo not drawn) | -23.2% (inactive) |  |
| Cc1ccc(C2=NN(C(=O)c3cccs3)C(c3ccccc3O)C2)cc1 (stereo not drawn) | 20.9% (inactive) |  |
| COc1cc(/C=C2\SC(=Nc3cccnc3)NC2=O)cc(OC)c1OC | -29.3% (inactive) |  |
| O=C(NCCN1C(=O)S/C(=C\c2ccc(OC(F)F)cc2)C1=O)c1cnccn1 |  | 12.5 µM (active) |
| Cc1cc(C)nc(NC(=S)Nc2cccc(Cl)c2Cl)c1 | 1.24% (inactive) |  |
| O=C1S/C(=C/c2ccc(N3CCOCC3)o2)C(=O)N1Cc1c(F)cccc1Cl |  | 2.8 µM (active) |
| COc1ccc2[nH]c(C(=O)N/N=C/c3ccc(OC)c(O)c3)cc2c1 |  | 4.44 µM (active) |
| CCOc1ccc(C2CC(c3c(O)c4ccccc4oc3=O)=NN2c2ccccc2)cc1OC (stereo not drawn) |  | 5.17 µM (active) |
| O=C(C(=Cc1ccccc1)CN1CCCCC1)c1ccccc1 |  | 3.14 µM (active) |
| COc1cccc(Cn2c(-c3nonc3N)nc3ccccc32)c1 |  | 1.25 µM (active) |
| C=CCNc1nc2cc(-c3cccc(Cl)c3)sc2c(=O)n1C |  | 14 µM (active) |
| O=C(N/N=C/c1cccc2ccccc12)c1cc2ccccc2o1 |  | 9.94 µM (active) |
| Cc1cccc(CSc2cccc3cccnc23)c1 | -11.2% (inactive) |  |
| CSc1ccc(/C=N/NC(=O)c2ccccc2Cl)cc1 |  | 12.5 µM (active) |
| COc1ccc(CN2C(=O)C(C)Nc3ncnc(N4CCc5ccccc5C4)c32)cc1 (stereo not drawn) |  | 3.53 µM (active) |
| COc1ccc(/C=N/NC(=O)c2[nH]nc3c2CCc2ccccc2-3)cc1OC |  | 3.96 µM (active) |

| Compound | max response | Potency |
| --- | --- | --- |
| CC(=O)Oc1cccc(N2C(=O)c3cccc4c([N+](=O)[O-])ccc(c34)C2=O)c1 |  | 15.8 µM (active) |
| CC(=O)c1ccc(-c2ccc(C(=O)Nc3nc(-c4ccccn4)cs3)o2)cc1 |  | 12.5 µM (active) |
| CC(/C=N/NC(=O)c1cccc(F)c1)=C\c1ccccc1 |  | 9.94 µM (active) |
| O=c1oc2cc(O)ccc2cc1-c1nc(-c2ccc(Cl)c(Cl)c2)cs1 |  | 1.16 µM (active) |
| CCOC(=O)c1cnc(-n2nc(C)cc2C)nc1NNc1nc(-c2ccccc2)cc(-c2ccccc2)n1 | 18.7% (inactive) |  |
| COc1ccc(-c2nnc(NC(=O)c3ccc([N+](=O)[O-])o3)o2)c(OC)c1 | -27.9% (inactive) |  |
| COc1ccc(/C=c2\s/c(=C/C(=O)c3ccc(C)cc3)[nH]c2=O)c(OC)c1 |  | 20.6 µM (active) |
| O=C1c2cccc3c(N4CCCCC4)ccc(c23)C(=O)N1c1ccc(O)cc1 | 54.2% (inactive) |  |
| COc1ccc(-n2nnnc2-c2cccc(OC)c2)cc1 |  | 1.98 µM (active) |
| CCCN(CCC)c1ccc(/C=C/c2ccnc3ccccc23)cc1 |  | 14.6 µM (active) |
| Cc1ccc(C2NC(=O)c3ccccc3N2)s1 (stereo not drawn) |  | 12.5 µM (active) |
| COc1cccc(C2CC(c3ccccc3)=NN2S(=O)(=O)c2ccc(C)cc2)c1OC (stereo not drawn) |  | 18.4 µM (active) |
| CC[N+](C)(C)c1ccc(/C=C/c2ccncc2)cc1 |  | 16.4 µM (active) |
| COC(=O)c1cccc(NS(=O)(=O)c2ccc(OC)cc2)c1C |  | 7.04 µM (active) |
| Cc1c(Cl)cccc1-c1ccc(/C=C(\C#N)c2nc3ccccc3[nH]2)o1 |  | 10.3 µM (active) |
| CCCN1CCc2c(sc(NC(=O)c3ccc(S(=O)(=O)N(C)c4ccccc4)cc3)c2C(=O)NC)C1 |  | 18.4 µM (active) |
| Cc1ccc(-c2nc(C=Nc3ccc(O)cc3)c(O)o2)cc1 | -18.6% (inactive) |  |
| CCCn1nnc(NC(=S)NC(=O)c2ccccc2OC)n1 | 9.21% (inactive) |  |
| Cc1ccc(NC(=O)c2ccc([N+](=O)[O-])s2)cc1S(=O)(=O)N1CCOCC1 | -5.77% (inactive) |  |
| COc1ccc(NC(=O)c2ccc3c(c2)c(C)c(C)n3Cc2ccc(F)cc2)cc1 |  | 5.17 µM (active) |
| Cc1ccc2nc(/C(C#N)=C\c3ccc([N+](=O)[O-])o3)[nH]c2c1 |  | 18.4 µM (active) |
